Laboratory results reported in PubChem BioAssay.
Unmarked numbers belong to inactive results. The rule behind the calls is not given here.

Target: Pantothenate synthetase (Mycobacterium tuberculosis (strain ATCC 25618 / H37Rv)) (UniProt P9WIL5)
Experiment: Recombinant Mtb pantothenate synthetase (PanC) inhibitors, coupled enzyme, confirmatory (AID 375);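 note: 0% = full reaction with vehicle and 100% = no enzyme background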
Settings: coupled enzyme assay; at 10 µM, hits give high values

Pantothenate synthetase (Mycobacterium tuberculosis (strain ATCC 25618 / H37Rv)), sequence (P9WIL5 whole entry, looked up): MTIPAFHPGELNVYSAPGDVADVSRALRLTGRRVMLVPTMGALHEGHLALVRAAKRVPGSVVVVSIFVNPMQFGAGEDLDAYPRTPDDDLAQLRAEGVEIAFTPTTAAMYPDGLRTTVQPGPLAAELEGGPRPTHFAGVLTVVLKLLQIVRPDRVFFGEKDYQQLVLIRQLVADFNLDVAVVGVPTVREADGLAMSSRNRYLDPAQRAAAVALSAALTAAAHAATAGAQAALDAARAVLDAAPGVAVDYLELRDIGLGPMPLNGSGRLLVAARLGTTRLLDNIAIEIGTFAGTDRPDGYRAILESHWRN

First: CCOC(=O)CSc1cn2c(n1)CCC2
Second: Nc1ncnc2nc(SCCN3CCCCC3)[nH]c12
The inhibition of the first is lower: 3% for the first, 4% for the second.

Going from `COc1ccc(NC(=O)c2oc3ccc(S(=O)(=O)N4CCC5(CC4)OCCO5)cc3c2C)cc1` to `COc1ccc(S(=O)(=O)N2CCN(CC(=O)Nc3ccc(F)c(F)c3)CC2)cc1`, the inhibition rises from 6% to 7%.

Going from `O=C1CCc2cc(S(=O)(=O)N3CCC(C(=O)Nc4nccs4)CC3)ccc2N1` to `COc1cccc2sc(NC(=O)c3ccc(S(=O)(=O)N4CCOCC4)cc3)nc12`, the inhibition falls from 4% to 1%.

First: CC(=O)Nn1c(C)nnc1-n1nc(C)cc1C
Second: COc1ccc(C(=O)CSc2nnc(CNc3ccc(C)cc3C)o2)cc1
The inhibition of the first is lower: 0% for the first, 2% for the second.

Compared with `CSCCC(NC(=O)c1ccco1)C(=O)OC(C)C(=O)NC(=O)NC1CCCCC1` (configuration not stated), `COc1cccc(Cn2c(OCC3CCCO3)nc3c2c(=O)n(C)c(=O)n3C)c1` (configuration not stated) is higher in inhibition: 0% for the first, 3% for the second.

Going from `COc1ccc(S(=O)(=O)NCc2ccc3c(c2)OCO3)cc1C(=O)O` to `CCC1Oc2ccccc2N(CC(=O)Nc2ccc(OC)cc2OC)C1=O` (configuration not stated), the inhibition falls from 5% to 0%.

First: Oc1ccc(C=Nc2cccc3ncccc23)c(O)c1
Second: CN1C(C(=O)Nc2ccccn2)=C(O)c2ccccc2S1(=O)=O
The inhibition of the first is lower: 2% for the first, 9% for the second.

Going from `CCOc1ccc(-c2nnc(N)s2)cc1` to `CCOc1ccc(S(=O)(=O)Nc2ccccc2C(=O)Nc2ccccc2N2CCOCC2)cc1`, the inhibition rises from 0% to 1%.

`CNC(=O)c1ccc(N(Cc2ccccc2C)S(C)(=O)=O)cc1` showed an inhibition of 7%.
